Pf Dd2 growth = qHTS Primary assay for Inhibitors of Plasmodium falciparum Dd2 growth in vitro; P. falciparum Dd2 growth, SYBR Green, 72 h; Potency, µM (highest dose often 28.9 µM), actives largely listed as inhibitors; 120,000 compounds, 4.3% hits; active = well fitted inhibition curve with a large enough effect; also: nearly all actives have a fitted effect of over 65% in size
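Infected erythrocytes (Dd2, 0.3% parasitemia, 2.5% hematocrit final) are added to compound in RPMI-1640/Albumax II medium, grown 72 h at 37C in low oxygen, then lysed with saponin/Triton-X containing SYBR Green and read by fluorescence.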
Hits are given with their value; . = inactive; [ ] = remark or other dose. This excerpt belongs to a sample that is enriched for hits.

SMILES	Pf Dd2 growth
COc1cccc(CN2CCCCCCN(C)C(=O)[C@@H]3CCC[C@@H]32)n1	2.5µM
COc1ccc(-c2noc([C@@H]3CCCN3C(=O)c3cc(OC)c(OC)c(OC)c3)n2)cc1OC	.
COc1ccccc1N1CCCc2ncc(C(=O)NCCc3ccccc3)cc21	.
O=C(c1ccccn1)N1CCC(N2CCNC2=O)CC1	.
O=C(O)C1c2ccccc2C(=O)N(Cc2ccccc2)C12CCCC2 (stereo unspecified)	.
Cn1c(Cn2ccnc2)nnc1C1CC(NC(=O)c2ccsc2)C1 (stereo unspecified)	.
CCOC(=O)C[C@@H]1C[C@@H](C(C)C)[C@H](CNC(=O)c2ccc(C#N)cc2)C=C1C	.
CCN1C(=O)COC[C@@H]1[C@H](O)c1ccc(NC(=O)c2cccnc2)cc1	.
COc1ccc(Cn2c(C3CCN(C(=O)c4ccc(OC)c(F)c4)CC3)n[nH]c2=O)cc1	.
CCOc1ccc(CC(=O)N2CCC(n3cc(-c4nc(C(C)C)no4)nn3)C2)cc1 (stereo unspecified)	.
CC(C)c1nc(CN(C)C(=O)c2cc(COc3ccccc3)[nH]n2)no1	.
COc1ccc(C(=O)N[C@@H]2CCC[C@@H]2C(=O)NCCCn2cccn2)cc1	.
CCN1c2cc(C(=O)Nc3ccc(OC)c(OC)c3)ccc2C(=O)N2CCCCCC21 (stereo unspecified)	.
CCS(=O)(=O)N1CCCOCCNC(=O)[C@@H]2CCC[C@@H]21	.
c1ccc(-n2cc(CN3CCC(Oc4ccncc4)CC3)nn2)cc1	.
CC1=C[C@@H](CNC(=O)C2CC2)[C@H](C(C)C)C[C@H]1Cc1nc2ncccc2[nH]1	.
O=C(C1CCCCC1)N(Cc1cccnc1)c1nc2ccc(Cl)cc2s1	3.2µM
COc1ccc(C(=O)N2CCC(N3C(=O)C(OC)C34CCOCC4)CC2)c(OC)n1 (stereo unspecified)	.
CCOc1ccc(C(=O)N2CCCC(n3cc(-c4nc(C5CC5)no4)nn3)C2)cc1 (stereo unspecified)	.
CC1CCN(CCCNC(=O)C2CCCN(Cc3ccncc3)CCC(=O)NCC2)CC1 (stereo unspecified)	.
CCN(CC)C(=O)[C@@H]1CCC[C@@H](N(C)C)CN(C)C(=O)C1	.
Cc1cc(CN2CCC3(CC2)CN(c2ncccn2)CC3CO)n(C)n1 (stereo unspecified)	.
Cn1cc(CN2C[C@@H]3C[C@H](C2)c2ccc(NC(=O)c4cccs4)c(=O)n2C3)c2ccccc21	7.9µM
CC(C)C1=NOC2(CCN(Cc3ccc(C(F)(F)F)cc3)CC2)C1	.
Cc1cccc(OCCCCn2c(C3CC(=O)N(c4ccccc4Cl)C3)nc3ccccc32)c1 (stereo unspecified)	3.16µM
SMILES	Pf Dd2 growth
CCc1ccc(S(=O)(=O)c2cn(CC(=O)Nc3cccc(C)c3)c3ccc(Cl)cc3c2=O)cc1	.
O=C(c1cc2c(s1)CCCC2)N1CCC2(CC1)OCCCC2O (stereo unspecified)	.
COc1ccc(Cn2c3c(c(=O)n2Cc2ccccc2)CCN(Cc2c(C)noc2C)C3)cc1	.
COc1ccc(CNC(=O)Cn2c(C)cc3nc4n(c(=O)c32)CCCC4)cc1	.
O=C1NCCN2CC3(CCN(C(=O)c4ccco4)CC3)CC12 (stereo unspecified)	.
CCC1=C(C(=O)OC)C(c2ccccc2)N2C(CC(=O)NCC3CC3)=CSC2=N1 (stereo unspecified)	.
O=C(c1c[nH]c2ccccc12)N1CCC2(CNS(=O)(=O)c3cccnc3O2)C1 (stereo unspecified)	.
COc1ccc(NC(=O)c2cnc3c(c2)N(c2ccccc2OC)CCC3)cn1	6.3µM
Cc1cnc(CCNS(=O)(=O)c2cn(C)cn2)n1C1CC1	.
O=C(CC(c1ccccc1)c1ccccc1Cl)N1CCOCC1 (stereo unspecified)	.
Cc1cn2nnc(C(=O)NC3CCCCCCC3)c2c(=O)[nH]1	7.9µM
O=C(c1ccccc1)N1CCC2(CC1)C(=NC1CCCCC1)NC(=O)N2c1cc(F)cc(F)c1	.
COc1ccc(C(N)CC(=O)N2CCC3(CC2)CN(C)C(=O)O3)cc1OC (stereo unspecified)	.
COCCc1noc(CC2CCOC3(CCN(C(=O)CCC4CCCC4)CC3)C2)n1 (stereo unspecified)	.
Cc1nc(N2CCCCC2)n(CC(=O)Nc2cccc(Br)c2)c(=O)c1C	.
CC(=O)NCCCC(=O)N1CCOC2(CCN(C(=O)c3c(C)noc3C)CC2)C1	.
CCN(C(=O)C(Cc1ccccc1)NS(=O)(=O)c1cccc2nsnc12)c1ccccc1 (stereo unspecified)	.
CCc1nncn1C1CCN(S(=O)(=O)c2cccc(F)c2)CC1	.
Cc1noc(C)c1-c1cc(-c2ccc(CN(C)C)cc2)cn2cncc12	2.82µM
CCCN(CCC)CCCNC(=O)c1cn(CC)c2ccc(S(=O)(=O)N3CCc4ccccc4C3)cc2c1=O	.
CN(Cc1ccccc1)C(=O)c1ccc2c(c1)[nH]c(=O)n2C1CCC(O)CC1 (stereo unspecified)	.
COc1ccc(C2Cn3nnc(C(=O)N4CCN(C(=O)c5cc(C)ccc5C)CC4)c3CO2)cc1 (stereo unspecified)	.
CC(C)(C)OC(=O)N1CCC(c2c(C(=O)N3CCN(C(=O)c4ccco4)CC3)cnn2-c2ccccc2)CC1	.
O=C(Nc1ccc2c(c1)CN(Cc1ccc(Cl)cc1)C(=O)CO2)c1ccccc1	.
N#Cc1cccc(C(=O)N2CCCCCNC(=O)[C@@H]3CCC[C@@H]32)c1	.
SMILES	Pf Dd2 growth
COc1ccc(NC(=O)c2c(C)oc3ccc(O)c(CN4CCCCCC4)c23)cc1Cl	0.35µM
CN(C(=O)CCS(=O)(=O)c1ccccc1)C1CCc2nn(C)c(=O)n2CC1 (stereo unspecified)	.
CCN(C(=O)Cn1cc(C(=O)c2ccc(F)cc2)c(=O)c2ccc(C)nc21)c1cccc(C)c1	8.9µM
Cc1noc(C)c1-c1cc2c(c(-c3cccc(CO)c3)c1)C(=O)N(C)C2=O	.
O=C(CCCn1cnnn1)N[C@@H]1COCC[C@@H]1OCC1CCC1	.
CC1CCN(C(=O)c2c(NC(=O)c3ccccc3F)sc3c2CCC(C(C)(C)C)C3)CC1 (stereo unspecified)	8.9µM
O=C(c1cc(CN2CCOCC2)on1)N1CCC(c2nc(C3CCOCC3)no2)C1 (stereo unspecified)	.
Cc1noc([C@@H]2CC(F)(F)CN2C(=O)c2ccoc2)n1	.
COCc1cc(=O)n(CC(=O)Nc2ccc(C)c(Cl)c2)c(N2CCOCC2)n1	.
CCNC(=O)N(C1CC1)C1CCOC2(CCN(C(=O)CCc3cccc(OC)c3)CC2)C1 (stereo unspecified)	.
COc1ccc(CN2CC(Oc3ccc(F)cc3F)C2)cc1	.
COc1ccc2[nH]c3c(c2c1)CCNC31CCN(C(=O)Cc2cccc(F)c2)CC1	7.08µM
COc1ccc(S(N)(=O)=O)cc1C(=O)NC1CCOC2(CCOCC2)C1 (stereo unspecified)	.
Cc1cc(C)c(Cn2c(C(O)c3ccccc3)nc3ccccc32)c(C)c1 (stereo unspecified)	3.16µM
C#CCN(C)C(=O)[C@@H]1CCCN1[C@@H](C(=O)NC)c1ccc(OC)cc1	.
NS(=O)(=O)c1ccc(C(=O)NCCn2cccn2)cc1	.
CC(=O)Nc1ccc(C(=O)NC2CCN(c3cc(-c4ccccc4)[nH]n3)C2)cc1 (stereo unspecified)	.
COc1cccc(CN2CCC3(COc4ccccc4C(=O)N3)C2)c1 (stereo unspecified)	.
CCCN(CCC)CCCNC(=O)c1cc2c(=O)[nH]c3ccccc3c2n1C	.
C[C@@H]1C(=O)O[C@H]2[C@H]1CC[C@@]1(C)Cc3sc(NC(=O)c4ccc(F)c(Cl)c4)nc3[C@@H](C)[C@H]21	11µM
